Compound activity: PubChem, National Center for Advancing Translational Sciences (NCATS)
HTT ATP protect: Huntington cell model cytoprotection by ATP luminescence; PC12 HTT-Q103 induced, cytoprotection, ATP luminescence, 40 h; Potency, µM (series often up to 56.4 µM), without a hit: cytoprotection (ATP increase), usual class: activators; 230,000 compounds, 0.14% hits; further: % of control where 0% means no effect; nearly all actives have a fitted effect of over 45% in size
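Stable PC12 Q103-GFP cells in serum-supplemented, phenol red-free DMEM; induction by tebufenozide at 100 nM final; compound dose series; cell viability quantified luminescently from ATP.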
Lamin A splicing: LMNA splicing modulation; HeLa LMNA splicing GFP/RFP minigene ratio, 48 h; Potency, µM (highest dose often 46.1 µM), for the others: at the highest dose ratio change, negative = inhibition, most hits filed as inhibitors; 200,000 compounds, 0.01% hits; AID 1487; active means well fitted inhibition curve with a large enough effect in the signal ratio, with a control signal flat, not every such curve was filed as active; inconclusive means small, poorly fitted or top-dose-only effect, or effect the other way, or a change in a side signal; the % refers to the signal ratio; further: on the % scale 0 is the no-effect control and ±100 the full control effect
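S3 HeLa stable clones carrying a lamin A-EGFP splicing minigene plus DsRed2 were seeded at 600 cells/well in Opti-MEM with 2% FBS, pin-dosed and incubated 48 h at 37°C. Acumen cytometry (488 nm) gave the GFP/RFP total-intensity ratio.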
KinaseGlo FLuc: blocks Kinase-Glo luciferase, a counter-screen artifact | Q27757 | Kinase-Glo luciferase, ATP luminescence, 8 min | Potency, µM (top dose mostly 38.3 µM), inactives show at the highest dose activity change, negative = inhibition, usual class: inhibitors | 200,000 compounds, 0.28% hits | AID 1379; further: on the % scale 0 is the no-effect control and ±100 the full control effect; nearly all actives have a fitted effect of over 60% in size
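Recombinant Kinase-Glo luciferase, 10 uM ATP (linear range), luciferin; imidazole pH 7.2 / KCl / MgCl2 / Tween / BSA buffer; 8 min RT; luminescence.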
ALDH1A1 inh: blocks purified human ALDH1A1 activity; Purified ALDH1A1, NADH fluorescence, propionaldehyde substrate; 220,000 compounds, 7.3% hits; Potency, µM (highest dose often 75.3 µM), for the others: top-dose activity, negative = inhibition, actives largely listed as inhibitors; AID 1030; active means well fitted inhibition curve with a large enough effect, not every such curve was filed as active; inconclusive means small, poorly fitted or top-dose-only effect, or another doubt; inactive means no such curve, though single readings can be large or run the other way;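 further: plate controls were no enzyme wells and a reference inhibitor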
Target sequence (P00352 whole entry, looked up): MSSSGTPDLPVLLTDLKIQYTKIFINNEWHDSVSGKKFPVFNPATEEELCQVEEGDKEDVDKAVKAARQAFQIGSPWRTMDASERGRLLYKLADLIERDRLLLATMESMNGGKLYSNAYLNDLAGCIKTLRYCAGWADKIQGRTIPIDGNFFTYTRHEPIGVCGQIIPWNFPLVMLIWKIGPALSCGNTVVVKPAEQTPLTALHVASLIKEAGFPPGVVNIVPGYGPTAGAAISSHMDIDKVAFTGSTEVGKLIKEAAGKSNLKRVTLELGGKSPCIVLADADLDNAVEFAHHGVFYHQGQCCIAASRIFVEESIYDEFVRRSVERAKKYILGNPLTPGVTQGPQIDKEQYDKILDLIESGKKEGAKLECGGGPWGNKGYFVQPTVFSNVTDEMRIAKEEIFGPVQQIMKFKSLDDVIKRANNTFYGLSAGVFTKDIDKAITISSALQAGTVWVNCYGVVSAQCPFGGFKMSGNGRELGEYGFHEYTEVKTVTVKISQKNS
HTT aggregate: inhibitors of mutant huntingtin aggregate formation in PC12 cells | PC12 HttQ103-GFP aggregates, Acumen cytometry, 40 h | Potency, µM (highest dose often 46.1 µM), inactives show at the highest dose activity change, negative = inhibition, most hits filed as inhibitors | 220,000 compounds, 1.1% hits | AID 1688; further: on the % scale 0 is the no-effect control and ±100 the full control effect; nearly all actives have a fitted effect of over 60% in size
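Aggregate formation scored by laser-scanning cytometer (488 excitation, 500–530 emission) in lysed PC12 cells expressing Q103-GFP after 100 nM tebufenozide induction; library tested in dose series, with ATPLite reagent added in the multiplex.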
HPGD inh: HPGD (human) dehydrogenase inhibition | P15428 | purified HPGD, NADH fluorescence kinetic, PGE2 substrate | Potency, µM, for the others: at the top dose activity change, negative = inhibition, usual class: inhibitors | 150,000 compounds, 4.3% hits | AID 894; active means well fitted inhibition curve with a large enough effect, not every such curve was filed as active; inconclusive means small, poorly fitted or top-dose-only effect, or another doubt; inactive means no such curve, though single readings can be large or run the other way; further: on the % scale 0 is the no-effect control and ±100 the full control effect
Target sequence (P15428 whole entry, looked up): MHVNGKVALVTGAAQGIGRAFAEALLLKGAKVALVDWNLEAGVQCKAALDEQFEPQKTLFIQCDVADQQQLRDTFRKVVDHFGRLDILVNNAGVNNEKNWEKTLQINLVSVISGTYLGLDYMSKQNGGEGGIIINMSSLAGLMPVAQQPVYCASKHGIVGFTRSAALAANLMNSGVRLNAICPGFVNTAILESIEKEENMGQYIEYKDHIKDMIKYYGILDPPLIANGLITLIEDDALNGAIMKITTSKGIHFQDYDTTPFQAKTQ
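NADH formation kinetics: reaction with 30 uM PGE2 and 1 mM NAD+ (final), 20 nM enzyme, Tris-HCl pH 8 with Tween 20, after 15 min compound preincubation at room temperature. Fluorescence change, last versus first of five reads.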
Active calls of the source: *; ? = inconclusive; . = no result given; ! = not confirmed by another sample; [ ] = another dose, or the depositor's remark. Sampled rows, rich in hits. Any-hit rate of the full collection: about 9%. Unless noted, the call rests on the fitted dose curve; in most records, active means well fitted curve in the direction sought with a large enough effect; inconclusive means small, poorly fitted or top-dose-only effect, or another doubt; inactive means no such curve, though single readings can be large; an effect the other way counts as inactive or inconclusive. Potency means the concentration at half of the fitted maximal effect.

SMILES	HTT ATP protect	Lamin A splicing	KinaseGlo FLuc	ALDH1A1 inh	HTT aggregate	HPGD inh
CC(C)(C)OC(=O)C1C(=O)CC(C)(O)C(C(=O)OC(C)(C)C)C1c1cccnc1 (stereo not given)	1%	0%	-1%	-2%	-5%	-5%
COc1cc2c(cc1OC)-c1cc(N3CCCc4ccccc43)nc(=O)n1CC2	3%	-2%	0%	11µM*	-4%	-23%
O=Cc1cn(CCC(=O)O)nc1-c1cc2ccccc2o1	-2%[10 µM]	-10%	-1%	?	6%	-26%
CCCC(C)NNC(=O)c1cc2ccccc2[nH]1 (stereo not given)	-12%	16%	0%	13%	-2%	13µM*
COc1ccc(N=C/C=C2/C=C(c3ccccc3)OC(C)(C)O2)cc1	.	?	-3%	1.4µM*	.	.
O=C(O)C/C(=C\c1ccc(N2CCOCC2)c([N+](=O)[O-])c1)c1nc2ccccc2s1	16%[10 µM]	.	.	.	15%[9.22 µM]	.
Cc1cc(=O)n(Cc2ccc(Br)cc2F)c2c1c(C)nn2-c1ccccc1	.	11%[46 µM]	.	.	.	.
CCOC(=O)CSc1nc(Nc2ccc3c(c2)OCO3)c2ccccc2n1	-6%	1%	-2%	?	3%	-25%
O=C(Nc1nc2ccc(F)cc2s1)c1ccccn1	-172%	.	11µM*	-1%	?	.
Cc1ccc(NC(=S)NC(=O)c2c(-c3ccccc3Cl)noc2C)cc1	16%	-12%	-2%	7.9µM*	20%	-16%
CCC1CCC(c2nnc(-c3ccc([N+](=O)[O-])cc3)o2)CC1 (stereo not given)	1%[10 µM]	-6%	2%	11µM*	9%	-4%
CCCN(CCC)S(=O)(=O)c1ccc(C(=O)Nc2nnc(CSC)o2)cc1	-43%	?	7%	12%	11µM*	-7%
Cc1cc(C)nc(SCc2ccc(C(=O)N/N=C3\CC(C)CC(C)(C)C3)cc2)n1 (stereo not given)	11%[10 µM]	-9%	.	7.9µM*	8%	.
CCOC(=O)CC(=O)CSc1ccc2nnc(-c3ccc(C)cc3)n2n1	-7%	10%	-6%	-10%	-27%	13µM*
CCOC(=O)c1c(NC(=O)CSc2nnnn2-c2ccc(OC)cc2)sc(C)c1C	-2%	5%	-2%	1µM*	9%	2.8µM*
O=C(c1ccc(Cl)c(F)c1F)N1CCCC1	-9%	5%	-2%	12%	-4%	20µM*
COc1ccc2cc(C#N)c(SCC(=O)N3CCCC3)nc2c1	3%[10 µM]	9%	0%	?	-16%	-24%
CCn1cc(C(=O)Nc2ccccc2)c(=O)c2ccc(C)nc21	-12%[10 µM]	4%[46 µM]	1%	2%	-4%[9.22 µM]	.
COc1ccc(N=C2C(=Nc3ccc(OC)cc3)N(c3ccc(OC)cc3)C(=S)N2c2ccccc2)cc1	-43%	-5%	14%	?	-6%	-14%
CCCn1c(SCC(=O)N2c3ccccc3CCc3ccccc32)nc2c1c(=O)n(C)c(=O)n2C	-11%	-8%	-3%	11µM*	14%	-13%
N#Cc1c(/N=C/c2cccs2)sc2c1CCCCC2	-66%	9%	?	?	-3%	?
Cc1ccc(-n2sc3ccccc3c2=O)cc1S(=O)(=O)N1CCCCC1	-4%[10 µM]	?	0%	2.2µM*	?	1µM*
Cc1ccc(NS(=O)(=O)Cc2ccccc2)nc1	1%[10 µM]	11%[46 µM]	0%	?	-2%[9.22 µM]	.
O=C(/C(=N/N=C/c1ccc(O)c(O)c1O)c1ccccc1)c1ccccc1	17%[0.074 µM]	?	-5%	6%	-13%	2µM*
Cc1nn(CCc2nc(-c3ccco3)cs2)c2[nH]c(=O)cc(C(F)(F)F)c12	-11%[10 µM]	7%	-3%	2.5µM*	4%	?
SMILES	HTT ATP protect	Lamin A splicing	KinaseGlo FLuc	ALDH1A1 inh	HTT aggregate	HPGD inh
COC(=O)c1cc2c(C)nn(-c3ccccc3)c2s1	-19%	8%	0%	?	-11%	?
CCOC(=O)Cn1nnnc1C(CC)N(Cc1cc2ccc(C)cc2[nH]c1=O)C1CCCC1 (stereo not given)	-20%[10 µM]	-7%	17%	20µM*	-14%	-16%
Cc1nn(-c2ccc(C(=O)OC(C)C)cc2)c(C)c1[N+](=O)[O-]	0%	.	-3%	?	13%	.
CCOCCn1c(SCc2ccc(C)cc2)nc2c1c(=O)[nH]c(=O)n2C	-44%	1%	-3%	-3%	30%	-10%
CCn1c2ccccc2c2cc(NC(=O)COC(=O)C3CCC(=O)N3)ccc21 (stereo not given)	-11%[10 µM]	?	-1%	-2%	-22%	-15%
Cc1ccc(NC(=O)CCC(=O)NNC(=S)Nc2ccccc2)c(C)c1	16%[10 µM]	?	-1%	8.9µM*	8%[9.22 µM]	.
N#CC1=C(SCC(=O)NC23CC4CC(CC(C4)C2)C3)NC(=O)C(C#N)C12CCCCC2 (stereo not given)	14%[10 µM]	?	2%	1.1µM*	3.5µM*	-22%
Cn1c(=O)cc(SCC(=O)Nc2ccc3c(c2)OCO3)c2ccccc21	-25%	-16%	.	7%	15%	.
O=C(NCCN1CCc2ccccc2C1)C1CCN(S(=O)(=O)N2CCCCC2)CC1	5%	10%	-1%	18µM*	19%	-8%
O=S(=O)(c1ccc(NC(=S)N/N=C/c2c3ccccc3cc3ccccc23)cc1)N1CCOCC1	-28%	.	1%	10µM*	-6%	.
O=C(CSc1nc2ccccc2s1)NCc1ccc2c(c1)OCO2	3%[10 µM]	-18%	-1%	14µM*	-6%	32µM*
Cc1cc2cc(CNS(=O)(=O)c3ccc4ccccc4c3)ccc2n1C	9%[10 µM]	-15%	-3%	14µM*	-2%	-16%
O=C(O)/C=C/c1cn(-c2ccccc2)nc1-c1cccc([N+](=O)[O-])c1	0%[10 µM]	.	.	2%	11%[9.22 µM]	.
COc1ccc(C(=O)/C(=C/c2cccs2)c2nc3ccccc3o2)cc1	?	?	-1%	2µM*	1%	35µM*
CCCCCCN1C=CC=C/C1=C/C=C(C#N)C#N	.	?	-2%	1%	4%	11µM*
CN(C)c1ccc(C=Nc2ccccc2C(N)=O)cc1	-110%	?	-21%	?	-8%	?
C(=C\c1ccccc1)/C=N/Nc1nc(N2CCOCC2)nc(N2CCOCC2)n1	-21%	-3%	-4%	9%	9%	-8%
O=C(Nc1cccc(C(=O)OCc2cc(=O)n3c4c(sc3n2)CCCC4)c1)c1ccc(Cl)cc1	.	5%[46 µM]	.	.	.	.
O=C(O)C1=CC(=C(c2ccc(O)c(C(=O)O)c2)c2ccc(O)c(C(=O)O)c2)C=CC1=O	-8%[1.9 µM]	?	2%	?	.	?
CC1(C)CC(=O)C(N=Nc2ccc(Cl)cc2)=C(O)C1	-7%[10 µM]	-11%	0%	?	10%	-14%
Cc1cccc(C2(c3cccc(C)c3)CC2C(=O)Nc2ccc([N+](=O)[O-])cc2O)c1 (stereo not given)	5%[10 µM]	?	-2%	-4%	?	18µM*
Cc1ccc2c(Cl)cc(Cl)c(OCC(=O)NC(C)(C)C)c2n1	10%[10 µM]	-17%[46 µM]	-1%	?	-20%	.
CC(C)(C)C(=O)[C@H]1[C@H](c2ccccc2)[C@@]2(N=C(c3ccccc3)OC2=O)C2c3ccccc3C=NN21 (stereo not given in full)	-9%	3%	-1%	-10%	8%	-8%
COc1ccccc1C1C2=C(CC(C)(C)CC2=O)Nc2nnnn21 (stereo not given)	5%[10 µM]	-12%	0%	25µM*	-2%	-12%
